Activity calls are given as the source filed them. How the source made its calls: active means hit-call score of the fitted dose curve at least 0.9, where 1 is the maximum; inactive means score below 0.9.
Tests used:
Settings in all cases: mRNA level, 48 h; actives raise or lower the signal
[1] = read-out: Alkaline Phosphatase, Placental (ALPP) gene, ALPP (gene 250); assay: LTEA_HepaRG_ALPP: Life Technologies and Expression Analysis (LTEA) Assay for Alkaline Phosphatase, Placental (ALPP) gene using HepaRG (AID 2283468)
Outline: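 Using human liver HepaRG cells, chemicals are tested in duplicate over 48 h at half-log concentrations topping at 100 uM; phenobarbital 1 mM serves as induction control. ALPP mRNA change by qRT-PCR, bidirectional fit against vehicle.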

[2] = read-out: Bcl-2 (BAD) gene, BAD (gene 572); assay: LTEA_HepaRG_BAD: Life Technologies and Expression Analysis (LTEA) Assay for Bcl-2 (BAD) gene using HepaRG (AID 2283469)
Outline: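 Differentiated human HepaRG cells in serum-free induction medium were exposed in duplicate for 48 h to eight concentrations (top 100 uM, half-log steps, 0.5% DMSO). BAD mRNA was quantified by qRT-PCR normalised to ACTB, GAPDH and POLR2A, with bidirectional fitting versus DMSO.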

[3] = read-out: Bcl-2 (BAX) gene, BAX (gene 581); assay: LTEA_HepaRG_BAX: Life Technologies and Expression Analysis (LTEA) Assay for Bcl-2 (BAX) gene using HepaRG (AID 2283470)
Outline: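 Differentiated HepaRG cells exposed 48 h in serum-free induction medium, eight half-log concentrations from 100 uM, in duplicate, 0.5% DMSO vehicle. BAX mRNA by TaqMan qRT-PCR, normalised to ACTB, GAPDH and POLR2A.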

[4] = read-out: adenosine kinase (ADK) gene, ADK (gene 132); assay: LTEA_HepaRG_ADK: Life Technologies and Expression Analysis (LTEA) Assay for adenosine kinase (ADK) gene using HepaRG (AID 2283471)
Outline: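 Following 48 h exposure of HepaRG cells in 0.5% DMSO (top concentration 100 uM, duplicate wells), ADK mRNA induction or suppression was measured by qRT-PCR, normalised to ACTB/GAPDH/POLR2A, and fitted bidirectionally relative to vehicle.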

[5] = read-out: Alpha-fetoprotein (AFP) gene, AFP (gene 174); assay: LTEA_HepaRG_AFP: Life Technologies and Expression Analysis (LTEA) Assay for Alpha-fetoprotein (AFP) gene using HepaRG (AID 2283472)
Outline: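 Differentiated human HepaRG cells exposed 48 h in serum-free induction medium, 8-point half-log series from 100 uM in 0.5% DMSO, duplicate. AFP mRNA by qRT-PCR, normalized to ACTB, GAPDH, POLR2A; bidirectional fit vs DMSO.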

BCL2L11 (gene 10018) = assay: LTEA_HepaRG_BCL2L11: Life Technologies and Expression Analysis (LTEA) Assay for Bcl-2 (BCL2L11) gene using HepaRG (AID 2283473)
Outline: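 Human hepatic HepaRG cultures are treated 48 h with test chemicals (maximum 100 uM, 0.5% DMSO vehicle). Expression of BCL2L11 is measured by qRT-PCR against ACTB, GAPDH and POLR2A, with activity in either direction scored relative to vehicle.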

[6] = read-out: Apolipoprotein A-V (APOA5) gene, APOA5 (gene 116519); assay: LTEA_HepaRG_APOA5: Life Technologies and Expression Analysis (LTEA) Assay for Apolipoprotein A-V (APOA5) gene using HepaRG (AID 2283474)
Outline: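 Concentration-response of APOA5 expression in HepaRG: eight half-log doses to 100 uM, 48 h, qRT-PCR normalized to ACTB/GAPDH/POLR2A, bidirectional fitting with 0.5% DMSO as baseline.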

[7] = read-out: Apoptosis regulator Bcl-2 (Homo sapiens) (UniProt P10415); assay: LTEA_HepaRG_BCL2: Life Technologies and Expression Analysis (LTEA) Assay for Bcl-2 gene using HepaRG (AID 2283475)
Outline: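 Differentiated human HepaRG cells in serum-free induction medium exposed 48 h, in duplicate, to 8-point half-log series from 100 uM in 0.5% DMSO. BCL2 mRNA by qRT-PCR (TaqMan/Fluidigm), normalized to ACTB, GAPDH, POLR2A; bidirectional fit against DMSO.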

Caspase-3 (Homo sapiens) = Caspase-3 (Homo sapiens) (UniProt P42574); assay: LTEA_HepaRG_CASP3: Life Technologies and Expression Analysis (LTEA) Assay for cysteine-aspartic acid protease (CASP3) using HepaRG (AID 2283477)
Outline: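 Transcript-level assay: CASP3 mRNA in human HepaRG after 48 h treatment, eight half-log concentrations from 100 uM in 0.5% DMSO, quantified by qRT-PCR.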

[8] = read-out: Bcl-2 (BID) gene, BID (gene 637); assay: LTEA_HepaRG_BID: Life Technologies and Expression Analysis (LTEA) Assay for Bcl-2 (BID) gene using HepaRG (AID 2283476)
Outline: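 Gene expression by qRT-PCR in HepaRG cells after 48 h exposure, duplicate wells, eight half-log concentrations topping at 100 uM in 0.5% DMSO. Normalized to ACTB, GAPDH, POLR2A; bidirectional fitting relative to DMSO.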

Measured: AC50

Chain of Caspase-3 (Homo sapiens) (P42574 whole entry, looked up): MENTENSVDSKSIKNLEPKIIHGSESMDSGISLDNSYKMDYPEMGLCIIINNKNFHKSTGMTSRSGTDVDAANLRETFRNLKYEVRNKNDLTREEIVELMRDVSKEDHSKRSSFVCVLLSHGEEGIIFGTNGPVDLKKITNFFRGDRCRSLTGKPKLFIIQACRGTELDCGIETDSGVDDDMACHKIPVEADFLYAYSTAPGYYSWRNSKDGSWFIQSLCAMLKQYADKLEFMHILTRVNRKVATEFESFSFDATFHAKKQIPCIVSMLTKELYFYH
Chain of Apoptosis regulator Bcl-2 (Homo sapiens) (P10415 whole entry, looked up): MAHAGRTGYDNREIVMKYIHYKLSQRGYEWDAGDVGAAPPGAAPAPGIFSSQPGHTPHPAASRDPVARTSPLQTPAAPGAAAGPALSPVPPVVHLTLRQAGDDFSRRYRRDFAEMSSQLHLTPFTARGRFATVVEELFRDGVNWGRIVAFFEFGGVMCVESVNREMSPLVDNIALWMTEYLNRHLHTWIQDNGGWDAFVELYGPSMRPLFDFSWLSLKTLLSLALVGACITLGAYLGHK

CCc1nn(C2CCCCC2)c2cc(C3(C#N)CCC(C(=O)O)CC3)ccc12 (centres undefined)
inactive: [2] | [4] | Caspase-3 (Homo sapiens)
active: [1] 50 µM | [3] 50 µM | [5] 64 µM | BCL2L11 (gene 10018) 8.54 µM | [6] 77.4 µM | [7] 74.3 µM

OCCC(F)(F)C(F)(F)C(F)(F)C(F)(F)C(F)(F)C(F)(F)F
not listed: BCL2L11 (gene 10018)
inactive: all other assays above

O=C(O)Cc1cc(I)c(Oc2cc(I)c(O)c(I)c2)c(I)c1
inactive: [2] | [3] | BCL2L11 (gene 10018) | Caspase-3 (Homo sapiens)
active: [1] 13.6 µM | [4] 45.7 µM | [5] 37.5 µM | [6] 57.7 µM | [7] 21.7 µM

COCC(C)O (centres undefined)
not listed: BCL2L11 (gene 10018)
inactive: all other assays above

c1ccc2cc3c(ccc4ccccc43)cc2c1
active: [5] 25.9 µM | BCL2L11 (gene 10018) 7.02 µM | [6] 15.9 µM
inactive: all other assays above

CCCCCCCCCCCCCCCS(=O)(=O)Oc1ccccc1
not listed: [8]
inactive: all other assays above

CCCCCCCCCCCCc1ccccc1S(=O)(=O)O
active: [1] 91.6 µM | [3] 50 µM | [5] 80 µM | [6] 80.3 µM | [7] 50 µM
inactive: [2] | [4] | BCL2L11 (gene 10018) | Caspase-3 (Homo sapiens)

OC1CCC(C2CCCCC2)CC1 (centres undefined)
not listed: [8]
inactive: all other assays above

c1ccc2c(c1)ccc1ccccc12
not listed: BCL2L11 (gene 10018)
inactive: all other assays above

O=C(OCCOCCOC(=O)c1ccccc1)c1ccccc1
not listed: BCL2L11 (gene 10018) | [8]
inactive: all other assays above

CC(C)(C)c1ccc(O)c(C(C)(C)C)c1
active: [7] 0.123 µM
not listed: BCL2L11 (gene 10018) | [8]
inactive: all other assays above

COC(=O)CCCCC(=O)OC
not listed: BCL2L11 (gene 10018) | [8]
inactive: all other assays above

CCC(C)(C)C1CCC(O)CC1 (centres undefined)
not listed: BCL2L11 (gene 10018) | [8]
inactive: all other assays above

CCCOC(=O)c1ccc(O)cc1
not listed: BCL2L11 (gene 10018) | [8]
inactive: all other assays above

CCc1ccc(CCOc2ccc(CC3SC(=O)NC3=O)cc2)nc1 (centres undefined)
active: [1] 38.2 µM | [6] 84.6 µM | [7] 72.6 µM
inactive: [2] | [3] | [4] | Caspase-3 (Homo sapiens)

CC[C@H](c1ccc(O)cc1)[C@@H](CC)c1ccc(O)cc1
active: [1] 83.6 µM | [4] 77.1 µM | Caspase-3 (Homo sapiens) 78.4 µM
not listed: BCL2L11 (gene 10018) | [8]
inactive: all other assays above

CN1CCN(c2ccccc2/C=C2\SCCN(c3ccc(Cl)c(Cl)c3)C2=O)CC1
active: [1] 15.8 µM | [5] 11.5 µM
not listed: BCL2L11 (gene 10018) | [8]
inactive: all other assays above

Cc1oc(-c2ccccc2)nc1CCOc1ccc(C[C@H](Nc2ccccc2C(=O)c2ccccc2)C(=O)O)cc1
active: [1] 26.1 µM | [4] 30.5 µM | Caspase-3 (Homo sapiens) 32.7 µM
not listed: BCL2L11 (gene 10018) | [8]
inactive: all other assays above

Nc1cccc2c(N)cccc12
not listed: BCL2L11 (gene 10018) | [8]
inactive: all other assays above

N#C[C@@H]1CC(F)(F)CN1C(=O)CNC1CC2CCC(C1)N2c1ncccn1 (some centres undefined)
not listed: BCL2L11 (gene 10018) | [8]
inactive: all other assays above

CC[C@H](C)[C@@H](C(=O)O)n1sc2ccccc2c1=O
not listed: BCL2L11 (gene 10018)
inactive: all other assays above

c1ccc2c(c1)Cc1ccccc1-2
not listed: BCL2L11 (gene 10018) | [8]
inactive: all other assays above

Oc1cc2ccccc2c2ccccc12
not listed: BCL2L11 (gene 10018)
inactive: all other assays above

Cc1cc(CCN2CCN(c3nsc4ccccc34)CC2)cc2c1NC(=O)CC2(C)C
inactive: [2] | [4] | [8] | Caspase-3 (Homo sapiens)
active: [1] 50 µM | [3] 93 µM | [5] 72.6 µM | [6] 75.9 µM | [7] 68.2 µM
